PubChem BioAssay (Tox21)
Unmarked numbers belong to inactive results. Records with an inconclusive call do not appear. Where a call stands in place of a potency, no number is given. Activity calls are given as the source filed them. Unless noted, the call rests on the fitted dose curve; in most records, active means well fitted curve in the direction sought with a large enough effect in the repeat runs; inconclusive means weak or mixed curves; inactive means no such curve, though single readings can be large; an effect the other way counts as inactive or inconclusive.

Legend:
[1] = qHTS assay to identify small molecule agonists of the hypoxia (HIF-1) signaling pathway - cell viability counter screen (AID 1224844; calls by dose curve; further: nearly all actives have a fitted effect of over 50% in size)
Procedure, shortened: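 Multiplexed with the HRE beta-lactamase assay, this viability read used CellTiter-Glo luminescence (30 min, RT) on HRE-bla ME-180 cells treated 17 hrs with compounds in 0.5% dialyzed FBS medium.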

[2] = qHTS assay to identify small molecule agonists of H2AX (AID 1224845; active means well fitted activation curve with a large enough effect in the signal ratio in the repeat runs, not every such curve was filed as active; the % refers to the signal ratio)
Procedure, shortened: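 Phospho-H2AX Ser139 measured by HTRF (ex 320 nm; em 665 and 620 nm) after 24 hr antibody incubation. Compounds, 15 concentrations, 0.76% DMSO, were applied to CHO-K1 cells for 3hr at 37C before lysis.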

[3] = qHTS assay to identify small molecule agonists of H2AX - cell viability counter screen (AID 1224847; calls by dose curve; further: top concentration of the series differs between compounds; nearly all actives have a fitted effect of over 30% in size)
Procedure, shortened: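 Compounds tested at 15 concentrations were incubated 3 hr at 37C with wild-type CHO-K1 cells; cellular ATP-based luminescence (CellTiter-Glo) indicated viability.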

[4] = qHTS RealTime-Glo MT Cell Viability Assay in HepG2 cells - 24 hour (AID 1224867); further: nearly all actives have a fitted effect of over 50% in size
Procedure, shortened: (§1)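 HepG2 cells were seeded at 600 cells/well together with NanoLuc luciferase and a cell-permeant prosubstrate, preincubated 5 h at 37 C/5% CO2, then pin-dosed with compounds in DMSO. Nonlytic luminescence from viable cells was read at each time point.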

[5] = qHTS RealTime-Glo MT Cell Viability Assay in HEK293 cells - 32 hour (AID 1224868); further: top concentration of the series differs between compounds; nearly all actives have a fitted effect of over 50% in size
Procedure, shortened: (§2)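 HEK293 cells were seeded at 600 cells/well together with NanoLuc luciferase and cell-permeant prosubstrate, preincubated 5 h at 37 C/5% CO2, then given compound in DMSO by pintool. Luminescence from viable-cell prosubstrate reduction was read repeatedly over 40 h.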

[6] = A CellTox Green Cytotoxicity Assay to monitor cytotoxicity in HEK293 cells - 0 hour (AID 1224869); further: nearly all actives have a fitted effect of over 50% in size
Procedure, shortened: (§3)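 Seeding of HEK293 cells together with cytotoxicity dye preceded a 5 h incubation at 37 C/5% CO2. Test compounds in DMSO were then added and fluorescence monitored across 40 h.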

[7] = qHTS RealTime-Glo MT Cell Viability Assay in HepG2 cells - 40 hour (AID 1224870); further: nearly all actives have a fitted effect of over 50% in size
Procedure, shortened: (§4)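 Real-time viability: cells seeded at 600 per well together with NanoLuc and cell-permeant prosubstrate, compounds added after 5 h incubation. Luminescence tracked at 0, 8, 16, 24, 32 and 40 h of exposure.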

[8] = A CellTox Green Cytotoxicity Assay to monitor cytotoxicity in HEK293 cells - 40 hour (AID 1224871); further: nearly all actives have a fitted effect of over 45% in size
Procedure, shortened: as §3

[9] = qHTS RealTime-Glo MT Cell Viability Assay in HEK293 cells - 16 hour (AID 1224872)
Procedure, shortened: as §2

[10] = qHTS RealTime-Glo MT Cell Viability Assay in HepG2 cells - 8 hour (AID 1224873); further: nearly all actives have a fitted effect of over 55% in size
Procedure, shortened: as §4

[11] = qHTS RealTime-Glo MT Cell Viability Assay in HEK293 cells - 40 hour (AID 1224874); details: RealTime-Glo luminescence; max response: hits give low values; further: nearly all actives have a fitted effect of over 50% in size
Procedure, shortened: (§5)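 Tox21 screen in HEK293 using RealTime-Glo MT chemistry, with cells and reagent co-dispensed. Luminescence proportional to viable cell number was captured at intervals during 40 h compound exposure at 37 C.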

[12] = A CellTox Green Cytotoxicity Assay to monitor cytotoxicity in HEK293 cells - 24 hour (AID 1224875); further: nearly all actives have a fitted effect of over 45% in size
Procedure, shortened: as §3

[13] = A CellTox Green Cytotoxicity Assay to monitor cytotoxicity in HepG2 cells - 16 hour (AID 1224876); further: nearly all actives have a fitted effect of over 45% in size; further: potency means the concentration at half of the fitted maximal effect
Procedure, shortened: (§6)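 Nonlytic assay: viable cells exclude the dye, so fluorescence scales with cell death. HepG2 at 600 cells/well, compounds added after 5 h, signal read across 40 h.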

[14] = A CellTox Green Cytotoxicity Assay to monitor cytotoxicity in HepG2 cells - 24 hour (AID 1224878); further: nearly all actives have a fitted effect of over 45% in size; further: potency means the concentration at half of the fitted maximal effect
Procedure, shortened: as §6

[15] = qHTS RealTime-Glo MT Cell Viability Assay in HEK293 cells - 0 hour (AID 1224880); further: nearly all actives have a fitted effect of over 45% in size; further: potency means the concentration at half of the fitted maximal effect
Procedure, shortened: as §5

[16] = qHTS assay to identify small molecule agonists of the hypoxia (HIF-1) signaling pathway (AID 1224846; active means well fitted activation curve with a large enough effect in the signal ratio in the repeat runs, not every such curve was filed as active; the % refers to the signal ratio)
Procedure, shortened: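 Hypoxia-pathway activation was scored as increased beta-lactamase from an HRE-controlled reporter in ME-180 cells; plated at 2,000 cells per well with 0.5% dialyzed FBS, they were exposed 17 hrs to compounds and then given CCF4-AM.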

[17] = qHTS assay to identify small molecule agonists of the estrogen related receptor (ERR) signaling pathway from Tox21 library (AID 1224849; calls by dose curve; further: nearly all actives have a fitted effect of over 15% in size); details: ERR reporter cell line, ONE-Glo luciferase, 18 h; at 92.4 µM (top of the series) unless noted
Procedure, shortened: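 Six hours post-seeding at 37 C/5% CO2, ERR cells receive DMSO-solubilised compounds; after 18 h at 37 C, ONE-Glo reagent is applied and luminescence recorded.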

[18] = qHTS RealTime-Glo MT Cell Viability Assay in HepG2 cells - 32 hour (AID 1224877); further: nearly all actives have a fitted effect of over 55% in size
Procedure, shortened: as §1

[19] = A CellTox Green Cytotoxicity Assay to monitor cytotoxicity in HepG2 cells - 40 hour (AID 1224879); further: nearly all actives have a fitted effect of over 40% in size; further: potency means the concentration at half of the fitted maximal effect
Procedure, shortened: as §6

[20] = qHTS assay to identify small molecule antagonists of the estrogen related receptor (ERR) signaling pathway from Tox21 library (AID 1224848); further: nearly all actives have a fitted effect of over 50% in size; further: potency means the concentration at half of the fitted maximal effect
Procedure, shortened: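 Antagonist-mode screen of the Tox21 10K library in an NTP-provided ERR reporter cell line; 18 h compound exposure at 37 C, luminescence measured with ONE-Glo.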

| SMILES | Potency [1] | Potency [2] | Potency [3] | Potency [4] | Potency [5] | Potency [6] | Potency [7] | Potency [8] | Potency [9] | Potency [10] | max response [11] | Potency [12] | Potency [13] | Potency [14] | Potency [15] | Potency [16] | activity change, positive = activation [17] | Potency [18] | Potency [19] | Potency [20] |
| --- | --- | --- | --- | --- | --- | --- | --- | --- | --- | --- | --- | --- | --- | --- | --- | --- | --- | --- | --- | --- |
| O=C1C(O)=C(O)C(=O)C(O)=C1O | inactive | inactive | inactive | inactive | inactive | inactive | inactive | inactive | inactive | inactive | -9.06% | inactive | inactive | inactive | inactive |  |  |  |  |  |
| Nc1ccccc1S(=O)(=O)c1ccccc1 | inactive |  | inactive | inactive | inactive | inactive | inactive | inactive | inactive | inactive | -22.9% | inactive | inactive | inactive | inactive | inactive | -20.8% | inactive | inactive |  |
| C#CCN(C)CCCOc1ccc(Cl)cc1Cl | inactive | inactive |  | inactive | inactive | inactive |  | inactive | inactive | inactive | -21.6% | inactive | inactive | inactive | inactive |  |  | inactive |  |  |
| C/C=C(/C(=C/C)c1ccc(OC(C)=O)cc1)c1ccc(OC(C)=O)cc1 | inactive | inactive | inactive | inactive | inactive | inactive | inactive | inactive | inactive | inactive |  | inactive |  | inactive | inactive |  |  | inactive | inactive |  |
| CCN(CC)CCOC(=O)C(Cc1cccc2ccccc12)CC1CCCO1 (configuration not stated) | inactive | inactive | inactive | inactive |  | inactive | inactive |  | inactive | inactive |  | inactive |  | inactive |  |  |  |  | inactive |  |
| NS(=O)(=O)c1ccc(N2CCCCS2(=O)=O)cc1 |  | inactive |  |  |  |  |  |  |  |  |  |  |  |  |  |  |  |  |  |  |
| C=CCOC(=O)CCC1CCCCC1 |  | inactive | inactive | inactive | inactive | inactive | inactive | inactive | inactive |  | 4.81% | inactive | inactive | inactive | inactive | inactive |  | inactive | inactive | inactive |
| CCCCC/C=C\C/C=C\CCCCCCCC(=O)NC(C)c1ccccc1 (configuration not stated) |  | inactive | inactive | inactive | inactive | inactive | inactive | inactive | inactive | inactive | -16.2% | inactive | inactive | inactive | inactive | inactive |  |  |  | 18.8 µM (active) |
| C[C@H]1C[C@H]2[C@@H]3CCC4=CC(=O)C=C[C@]4(C)[C@@]3(Cl)[C@@H](O)C[C@]2(C)[C@@]1(O)C(=O)CO |  | inactive | inactive | inactive | inactive | inactive | inactive |  |  |  | -22.6% | inactive | inactive | inactive | inactive |  | -28.8% [at 42.5 µM] | inactive | inactive | 26.6 µM (active) |
| CCc1cc(C2=C(C(=O)O)N(c3ccccc3C(F)(F)F)S(=O)(=O)c3ccccc32)cc2c1OCO2 |  | inactive | inactive | inactive | inactive |  | inactive | inactive | inactive | inactive | -24.9% | inactive | inactive | inactive | 43.1 µM (active) | inactive | -39.9% | inactive | inactive | 24.1 µM (active) |
| C=CCOc1ccccc1OCC(O)CNC(C)C (configuration not stated) |  | inactive | inactive | inactive | inactive | inactive | inactive | inactive | inactive |  | 4.45% | inactive | inactive | inactive | inactive |  | 4.2% [at 42.5 µM] | inactive | inactive | inactive |
| CC1(c2ccccc2)OC(C(=O)O)=CC1=O (configuration not stated) |  | inactive | inactive | inactive | inactive | inactive |  | inactive | inactive | inactive | 2.42% | inactive | inactive | inactive | inactive | inactive |  | inactive | inactive |  |
| CCC(CC)Nc1ccc(C)c(C)c1 |  | inactive | inactive | inactive | inactive | inactive | inactive | inactive | inactive |  | 12.5% | inactive | inactive |  | inactive | inactive |  |  | inactive |  |
| CCCCC1=NC2(CCCC2)C(=O)N1Cc1ccc(-c2ccccc2-c2nn[nH]n2)cc1 |  | inactive | inactive | inactive | inactive | inactive | inactive | inactive | inactive | inactive | -1.18% | inactive | inactive | inactive | inactive | inactive |  | inactive | inactive |  |
| CCCOC(C(=O)OC1CCN(C)CC1)(c1ccccc1)c1ccccc1 |  | inactive | inactive | inactive |  | inactive | inactive |  |  | inactive |  |  | 19 µM (active) | 23.9 µM (active) | inactive | inactive | -25.8% [at 42.5 µM] | inactive | 23.9 µM (active) |  |
| CN(C)CCOC(c1ccccc1)c1ccc(Br)cc1 (configuration not stated) |  | inactive | inactive | inactive |  | inactive | inactive | inactive | inactive | inactive |  | inactive |  | 23.9 µM (active) | inactive | inactive | -2.31% [at 42.5 µM] |  | 23.9 µM (active) | inactive |
